Measured values as given in PubChem BioAssay AID720537 (National Center for Advancing Translational Sciences (NCATS), 2013).
Among all 1,600 compounds or so, about 55 (3%) were called active. Roughly 10% stayed inconclusive and do not appear here. The call rests on the fitted dose curve; in most records, active means well fitted inhibition curve with a large enough effect; inconclusive means small, poorly fitted or top-dose-only effect; inactive means no such curve, though single readings can be large or run the other way. Only a sample is shown.

Test: qHTS for Inhibitors of TGF-b: Hit Validation in HepG2 Cells using COP promoter; further: nearly all actives have a fitted effect of over 70% in size
Conditions: HepG2 COP-GFP TGF-b reporter, GFP fluorescence, 18 h, cells stimulated by added recombinant TGF-beta; series mostly up to 46.1 µM; activity, negative = inhibition: at the top concentration
Source text: TGF-b is a main component in the TGF-b signaling pathway which plays diverse roles in cellular and development pathways. TGF-b is the mediated by the transcription factors Smads. Although the Smad-dependent pathway is the primary canonical TGF-b signaling node, TGF-b1 can also activate alternative signaling pathways, including those involving MAPK (ERK, JNK and p38). This interaction may mediate or enhance Smad-dependent responses, or can exert Smad-independent effects. The complexity of this signaling cascade allows the TGF-b superfamily to perform unique, overlapping or redundant functions. We believe that targeting the TGF-beta pathway at the Smad-transcription factor level may eliminate the consequences of disrupting the entire pathway and offer specificity without affecting other signaling pathways. Smad3 is the primary transducer of TGF-b's signals and Smad3 regulates many functions attributed to TGF-b signaling. We hypothesize that Smad3 inhibitors will selectively eliminate Smad3-specific TGF-beta signals without undesired off-target effects. We aim to identify Smad3-small molecule antagonists using a quantitative high throughput screening (qHTS) approach. A high-throughput assay was developed to screen the NIH Molecular Libraries Small Molecule Repository (MLSMR). This is a cell based assay, where TGF-b is tagged with GFP. This assays tests the hits identified from the primary screen in HepG2 cells, but using a cop promoter rather than a caga promoter. True actives from the primary screen will also be active in this assay. NIH Chemical Genomics Center [NCGC] NIH Molecular Libraries Probe Centers Network [MLPCN] MLPCN Grant: MH087449 Assay Submitter (PI): Sushil Rane, National Institute of Diabetes and Kidney Diseases
Suspensions of trypsinized HEPG2 COP-GFP cells were dispensed into white, tissue culture-treated, solid 1536-well plates at 5uL/well (1000 cells/well final concentration) in DMEM medium supplemented with 1% FBS. Plates were incubated at 37 degrees C for 2 hours, after which 23 nL of compounds or DMSO were delivered to each well using a pin tool. One uL of recombinant TGF-beta in DMEM (1% FBS) was then dispensed (500 pg/mL final concentration), and plates were incubated at 37 degrees C for 18 hours. The plates were measured on an Acumen eX3 Explorer plate reader for GFP fluorescence (ex488/em500-530). GFP values were calculated by determining the mean GFP fluorescence of individual cells, and compiling these values for each well to determine a total well GFP signal. The %Activity was determined from the corrected fluorescence values. A titration of the known TGF-B inhibitor SB431542 was included to monitor plate performance, while unstimulated HEPG2 (-TGF-B) control wells were used to normalize %Activity of identified inhibitors; unstimulated wells corresponded to 100%Activity (full inhibition), while stimulated cell controls (+DMSO) were used to normalize 0%Activity (no inhibition). Concentration-response curves were fitted to the signals arising from the resulting fluorescence. The concentration-effect curves were then classified based on curve quality (r2), response magnitude and degree of measured activity, and compounds were subsequently categorized based on their curve class.
Potency means the concentration at half of the fitted maximal effect.

Structure (SMILES) | Potency | activity, negative = inhibition
COc1cncc(-c2cnc3sc(NCCc4ccccn4)nn23)c1 |  | 21.5% (inactive)
COc1ccc(-c2csc(NC3OC(=O)c4ccccc43)n2)cc1 (stereo not given) |  | 69.1% (inactive)
Fc1cc(F)c2nc(Nc3nc4c(F)cccc4s3)sc2c1 |  | -4.89% (inactive)
Cc1nn(-c2ccccc2)c(C)c1/C=N/NC(=O)CSc1nc2ccccc2c(=O)n1-c1ccccc1 |  | -7.84% (inactive)
Oc1c(CN2CCN(c3ccc(F)cc3)CC2)cc(Cl)c2cccnc12 |  | 14% (inactive)
O=C(/C(=C/c1cccc(Cl)c1)c1nc2ccccc2[nH]1)c1ccccc1 |  | 45.1% (inactive)
CCOC(=O)C1=C(N)N(c2ccc(C)cc2)C2=C(C(=O)CCC2)C1c1cccs1 (stereo not given) |  | 22.7% (inactive)
CCCOc1ccccc1C1CC(=O)Nc2cc3c(cc21)OCO3 (stereo not given) |  | 1.95% (inactive)
O=C(Nc1nnc(S(=O)(=O)N2CCCCCC2)s1)c1cccc(Br)c1 |  | 34.1% (inactive)
O=C(CCC(=O)N1CCN(S(=O)(=O)c2ccc(Cl)cc2)CC1)NCc1cccc(C(F)(F)F)c1 |  | 25.9% (inactive)
COc1ccc(CNC(=O)C[C@H]2C[C@H](C(=O)N3CCOCC3)[C@@]3(CCC4CCCC4)c4[nH]c5ccc(Cl)cc5c4CCN3C2=O)cc1OC |  | 53.4% (inactive)
O=c1[nH]c(CCl)nc2cc(-c3ccc(Cl)cc3)sc12 |  | 20.5% (inactive)
S=C(NCC1COc2ccccc2O1)Nc1ccc(Br)cc1 (stereo not given) |  | 30.5% (inactive)
O=[N+]([O-])c1ccccc1S(=O)(=O)Nc1cccc2cccnc12 |  | 35.7% (inactive)
CC(=NNC(=S)N1CCCCCC1)c1ccccn1 |  | 14.9% (inactive)
COc1ccc2nc(N3CCN(C(=O)c4ccc([N+](=O)[O-])o4)CC3)sc2c1 |  | -6.27% (inactive)
CN(C(=O)c1cccc(NC(=O)Cc2cccc([N+](=O)[O-])c2)c1)C1CCCCC1 |  | 13.5% (inactive)
Cc1ccc(S(=O)(=O)Nc2ccc3c(c2)C(=O)N([C@H](C)CO)C[C@@H](C)[C@@H](CN(C)C(=O)Nc2cccc4ccccc24)O3)cc1 |  | -0.193% (inactive)
CN(c1ccccc1)S(=O)(=O)c1ccc(C(=O)N2CCN(c3ccccc3Cl)CC2)cc1 |  | 14.1% (inactive)
O=C(Nc1ccc(Br)cn1)c1ccc([N+](=O)[O-])o1 |  | 27% (inactive)
FC(F)(F)c1ccccc1Cc1c(-c2ccccc2)nc2c3ccccc3ccn12 |  | 10.2% (inactive)
c1ccc2cc3c(NCCN4CCOCC4)ccnc3cc2c1 |  | 28.4% (inactive)
COc1cc(NC(=O)c2ccccc2NS(=O)(=O)c2ccc(Cl)s2)cc(OC)c1 |  | 59.7% (inactive)
Cn1c(=O)n(C)c2cc(S(=O)(=O)N3CCCc4ccccc43)ccc21 |  | 19% (inactive)

Structure (SMILES) | Potency | activity, negative = inhibition
COc1ccccc1CSc1ncc(-c2ccc([N+](=O)[O-])cc2)[nH]1 |  | 54.3% (inactive)
CCOc1ccc(CCN2C(=S)N([C@@H](CC(C)C)CN3CCC[C@@H]3CN3C(=S)NC[C@@H]3Cc3ccc(O)cc3)C[C@@H]2CC(C)C)cc1 |  | 25.5% (inactive)
CCC(C)N1C(=O)S/C(=C/c2ccc(Sc3nc4ccccc4[nH]3)o2)C1=O (stereo not given) |  | 34.9% (inactive)
CC1CCc2c(nc3ncnn3c2Nc2ccc(OC(F)(F)F)cc2)C1 (stereo not given) |  | 2.87% (inactive)
Brc1ccc2nc(-c3ccccc3)c(Cc3ccccc3)n2c1 |  | 17.5% (inactive)
O=C(Nc1ccc(Cl)cc1)Nc1nnc(/C=C/c2ccccc2)s1 |  | -2.14% (inactive)
c1ccc(-c2cn3c(n2)CCc2ccc4cccnc4c2-3)cc1 |  | 17.3% (inactive)
COc1ccc(C(=O)c2c3ccc([N+](=O)[O-])cc3[n+]([O-])n2CCCN)cc1 |  | 91% (inactive)
CCN(CC)C(=O)C1=C(C)N(Cc2ccc(C(C)(C)C)cc2)C(=O)C(CC(=O)NCc2cccc3ccccc23)C1 (stereo not given) |  | 48.3% (inactive)
COC(=O)N/N=C/c1cn(CCCOc2ccc(C)cc2)c2ccccc12 |  | 47.4% (inactive)
Cc1ccc(S(=O)(=O)Nc2nc3ccccc3nc2N2CCc3ccccc3C2)cc1 |  | 0.702% (inactive)
Cc1ccc(-c2nc3ccc(Br)cn3c2Cc2ccccc2C(F)(F)F)cc1 |  | 19.4% (inactive)
COc1cc(/C=C2\Oc3ccc(C#Cc4ccc(O)cc4)cc3C2=O)cc(OC)c1 |  | 0.311% (inactive)
O=C(NC1=CC(=O)c2ccccc2C1=O)c1ccccc1 | 16.4 µM (active) | 
CC(=O)c1ccc(-c2cnc3c(NC=O)cc(-c4cccc(NS(C)(=O)=O)c4)cn23)cc1 |  | 35.4% (inactive)
Cc1cc(C)cc(N(CC(=O)N2CC=C(c3ccccc3)CC2)S(=O)(=O)c2c(C)noc2C)c1 |  | 1.43% (inactive)
Cc1ccc(C)c(S(=O)(=O)N2CCN(CC(=O)Nc3ccc([N+](=O)[O-])cc3)CC2)c1 |  | 15.9% (inactive)
O=C(Nc1ccc(C2CC2(Cl)Cl)cc1)c1cccc([N+](=O)[O-])c1 (stereo not given) |  | 18.1% (inactive)
COc1cc(CC(=O)Nc2nc(-c3ccc(F)c(F)c3)cs2)cc(OC)c1OC |  | 25% (inactive)
Clc1cccc(Cc2c(-c3cccc(Cl)c3)nc3ccc(Cl)cn23)c1 |  | 18.8% (inactive)
Cc1cccc(-c2nc(Nc3ccc(O)cc3)c3ccccc3n2)c1 |  | 75.3% (inactive)
CN(C)C(=O)c1cccc(-c2cnc3sc(NCc4ccc5c(c4)OCO5)nn23)c1 |  | 14.9% (inactive)
CCOc1ccc(NS(=O)(=O)c2ccc(C(=O)NC3CCN(Cc4ccccc4)CC3)cc2)cc1 |  | 61.9% (inactive)
Cc1ccnc(NC(=O)C2CCN(S(=O)(=O)c3c(C)c(C)cc(C)c3C)CC2)c1 |  | 28.3% (inactive)

Structure (SMILES) | Potency | activity, negative = inhibition
Clc1ccc(Nc2nc(-c3cccs3)cs2)nc1 |  | 18.4% (inactive)
COc1cc(NC(=O)COC(=O)c2ccc([N+](=O)[O-])s2)cc(OC)c1OC |  | 5.21% (inactive)
COc1ccc(-c2onc(C)c2-c2ccc3c(c2)OCCO3)c(O)c1 |  | 42.4% (inactive)
Cc1nc(/N=C(\N)NC(=O)NC2CCCCC2)nc2ccccc12 |  | 87% (inactive)
CN(C)CCNC(=O)c1ccc(Cl)c2cc3ccccc3nc12 |  | -6.16% (inactive)
OCC1OC(n2cnc3c(N4CCCC4)ncnc32)C(O)C1O (stereo not given) |  | 29.2% (inactive)
Cc1ccc(CN2CC(N3CCC(Cc4ccccc4)CC3)CS2(=O)=O)cc1 (stereo not given) |  | 2.5% (inactive)
COC(=O)COc1cccc2c(=O)n(CC(=O)NCc3ccccc3)ccc12 |  | 5.12% (inactive)
Cc1oc2c(F)c(F)c(F)c(F)c2c1S(=O)(=O)Nc1cccc(C(F)(F)F)c1 |  | 54.8% (inactive)
Cc1cccc(NS(=O)(=O)c2ccc(-c3cnc(C4CC4)o3)cc2)c1 |  | 55.2% (inactive)
COc1ccc(C)cc1S(=O)(=O)N1CCN(S(=O)(=O)c2cc(C(=O)O)ccc2C)CC1 |  | -3.02% (inactive)
Clc1ccc2c(c1)C1=C(C(c3ccncc3)O2)C(c2ccc(Br)cc2)n2ncnc2N1 (stereo not given) |  | 13% (inactive)
COc1ccc(CC(=O)Nc2ccccc2NC(=O)c2ccco2)cc1OC |  | 5.51% (inactive)
CCCc1cc(-c2n[nH]c(=S)n2CC)c2ccccc2n1 |  | 3.17% (inactive)
COc1cccc2sc(N(CCCN(C)C)C(=O)CCS(=O)(=O)c3ccccc3)nc12 |  | -68.6% (inactive)
OCCCNc1nccc(-c2cc(Nc3cccc(Cl)c3)ncn2)n1 |  | 22% (inactive)
CCCOc1ccc(F)cc1-c1cc(C(=O)Nc2ccc(F)c(Cl)c2)[nH]n1 |  | 52.1% (inactive)
COc1cccc(CNc2nc(NCc3ccccc3OC)nc3ccsc23)c1 |  | 13.8% (inactive)
CN(C)c1nc(N)nc(CSc2nnnn2-c2cccc3ccccc23)n1 |  | 47.2% (inactive)
COc1c(C(C)C)oc2cc3oc(=O)ccc3cc12 |  | 67.8% (inactive)
CN(C)c1nc(=Nc2cccc(Cl)c2)ss1 |  | 14.4% (inactive)
CC(=O)c1cccc(-c2cnc3c(NC=O)cc(-c4ccc(N(C)C)cc4)cn23)c1 |  | 0.802% (inactive)
